This note sets out measurements from PubChem BioAssay (NCATS).

Records with an inconclusive call do not appear. Activity calls are given as the source filed them. Unless noted, calls follow the shape of the dose curve; as a rule, active = well fitted curve in the direction sought with a large enough effect; inconclusive = small, poorly fitted or top-dose-only effect, or another doubt; inactive = no such curve, though single readings can be large; an effect the other way counts as inactive or inconclusive.

Assay [1] in a line: qHTS assay for small molecule agonists of the antioxidant response element (ARE) signaling pathway measured by Nrf2-dependant transcriptional activity (AID 720636; active = well fitted curve in the direction sought with a large enough effect in the repeat runs; an effect the other way counts as inactive or inconclusive;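 also: HepG2 cells with an ARE-driven luciferase reporter; % of control where 0% means no effect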). In short, it runs like this: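 In HepG2 cells engineered with an Nrf2-responsive luciferase gene, ARE induction was quantified as luminescence after 16 hr compound treatment at 37 C.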
Assay [2] can be described thus: qHTS assay for small molecule antagonists of the retinoid-related orphan receptor gamma (ROR-gamma) signaling pathway - cell viability counter screen (AID 720652; active = well fitted curve in the direction sought with a large enough effect in the repeat runs; an effect the other way counts as inactive or inconclusive;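 also: series mostly up to about 92 µM; compound exposure lasted 16 hr before ATP read; % is scaled to controls: 0 for no effect and ±100 for the full control effect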). In outline: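 Cytotoxicity counter screen: intracellular ATP (CellTiter-Glo luminescence) measured in the doxycycline-induced CHO RORE-luciferase reporter line after 16 hr compound exposure at 37 C, 5% CO2.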

In assay [3] the target is Arylsulfatase A (Homo sapiens) (UniProt P15289). Description: qHTS screen for enhancers of Arylsulfatase A (ASA1): LOPAC Validation Assay (AID 720538). As to conditions: outcome: dose series up to 57.5 µM. In outline:
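Cell-based enhancement test: residual ASA activity in SV40-transformed I179S patient fibroblasts is measured by pNCS turnover (0.5mM final, 14h, room temperature) following 48h compound incubation; higher fluorescence indicates activation.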

Assay [4] can be described thus: qHTS for compounds that reverse cellular toxicity of Amyloid beta (A-beta) peptide in yeast: LOPAC Validation Assay (AID 720559).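 Also: plate controls were DMSO for no effect and equimolar ferric chloride plus clioquinol rescue for full effect.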 In outline: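 Here, A-beta-toxic yeast grow with test compounds at 30 C for 48 hr before optical density at 600 nm is recorded; data are normalized against DMSO and the FeCl3-clioquinol control.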
Assay [5] can be described thus: qHTS for Activators of Parkin Expression: LOPAC Validation Assay (NLuc Reporter) (AID 720572). In outline:
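NLuc signal, read 10 min after reagent and following a prior FLuc read, is normalized to DMSO (0) and positive controls (100%). Cells: neuronal Parkin-promoter coincidence reporter line; compounds tested 7-point, 24 h, 37 C, 5% CO2.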

Assay [6] in a line: qHTS for Activators of Parkin Expression: LOPAC Validation Assay (FLuc Reporter) (AID 720573). In short, it runs like this: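 Readout is FLuc luminescence from neuronal reporter cells (Parkin promoter, FLuc plus NLuc) after 24 h compound exposure in dose response. Values normalized to neutral DMSO and positive-control compounds.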
For assay [7], the target named is Hexokinase-4 (Homo sapiens) + Glucokinase regulatory protein (Homo sapiens) (UniProt P35557+Q14397). Put plainly: qHTS assay for inhibitors of recombinant human GCK-GKRP interaction: Diaphorase-coupled assay (AID 743205). In short, it runs like this: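 Signal derives from resorufin generated by diaphorase, linked to GCK turnover of glucose (5 mM) and ATP (0.4 mM). Enzyme complex was added after a 20-minute compound preincubation and monitored for 30 minutes.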
Sequence of Hexokinase-4 (Homo sapiens) + Glucokinase regulatory protein (Homo sapiens) (P35557 whole entry, looked up): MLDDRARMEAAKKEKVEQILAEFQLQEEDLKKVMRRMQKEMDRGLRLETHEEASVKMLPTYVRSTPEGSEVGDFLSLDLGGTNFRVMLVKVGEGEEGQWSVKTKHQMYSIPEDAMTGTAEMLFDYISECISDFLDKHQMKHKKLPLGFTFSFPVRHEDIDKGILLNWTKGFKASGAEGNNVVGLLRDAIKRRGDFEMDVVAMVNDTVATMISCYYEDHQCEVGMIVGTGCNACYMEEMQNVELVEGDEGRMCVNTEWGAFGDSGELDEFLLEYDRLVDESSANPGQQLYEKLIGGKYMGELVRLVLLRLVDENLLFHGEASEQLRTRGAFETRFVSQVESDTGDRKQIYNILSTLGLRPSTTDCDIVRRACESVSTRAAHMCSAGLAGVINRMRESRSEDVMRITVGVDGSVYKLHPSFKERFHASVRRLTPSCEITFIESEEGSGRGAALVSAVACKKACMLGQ
Sequence of Hexokinase-4 (Homo sapiens) + Glucokinase regulatory protein (Homo sapiens) (Q14397 whole entry, looked up): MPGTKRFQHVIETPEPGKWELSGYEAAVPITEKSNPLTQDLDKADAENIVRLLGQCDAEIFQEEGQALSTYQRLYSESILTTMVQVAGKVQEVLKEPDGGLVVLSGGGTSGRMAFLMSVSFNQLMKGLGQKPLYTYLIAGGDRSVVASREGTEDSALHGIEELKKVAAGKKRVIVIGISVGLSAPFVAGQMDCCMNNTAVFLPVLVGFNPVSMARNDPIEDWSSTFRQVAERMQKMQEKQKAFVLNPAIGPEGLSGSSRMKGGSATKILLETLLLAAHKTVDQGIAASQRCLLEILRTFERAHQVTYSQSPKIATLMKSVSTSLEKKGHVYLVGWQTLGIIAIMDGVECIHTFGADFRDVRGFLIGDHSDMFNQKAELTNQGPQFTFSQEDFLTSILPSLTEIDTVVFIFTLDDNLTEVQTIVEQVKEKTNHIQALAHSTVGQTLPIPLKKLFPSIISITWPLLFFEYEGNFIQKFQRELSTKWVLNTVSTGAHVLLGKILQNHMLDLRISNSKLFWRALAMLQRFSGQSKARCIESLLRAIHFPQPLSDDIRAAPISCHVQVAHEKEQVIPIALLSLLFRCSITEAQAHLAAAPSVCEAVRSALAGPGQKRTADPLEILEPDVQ

Sequence of Arylsulfatase A (Homo sapiens) (P15289 whole entry, looked up): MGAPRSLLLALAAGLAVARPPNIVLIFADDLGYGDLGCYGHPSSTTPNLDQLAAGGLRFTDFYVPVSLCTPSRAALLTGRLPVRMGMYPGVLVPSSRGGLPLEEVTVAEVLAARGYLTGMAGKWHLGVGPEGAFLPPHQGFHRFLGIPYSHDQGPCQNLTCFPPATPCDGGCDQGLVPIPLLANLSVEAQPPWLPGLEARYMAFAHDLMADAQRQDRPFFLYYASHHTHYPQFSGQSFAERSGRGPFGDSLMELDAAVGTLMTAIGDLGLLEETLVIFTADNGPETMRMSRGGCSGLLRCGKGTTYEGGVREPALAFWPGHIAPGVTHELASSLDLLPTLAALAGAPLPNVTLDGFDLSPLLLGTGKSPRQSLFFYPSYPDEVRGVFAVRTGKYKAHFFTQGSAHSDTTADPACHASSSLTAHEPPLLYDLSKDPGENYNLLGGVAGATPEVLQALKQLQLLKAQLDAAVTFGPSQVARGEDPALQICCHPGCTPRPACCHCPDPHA

For the compound `C[C@H]1C[C@H]2[C@@H]3CCC4=CC(=O)C=C[C@]4(C)[C@@]3(Cl)[C@@H](O)C[C@]2(C)[C@@]1(O)C(=O)CO`, the Potency entry in assay [1] was “inactive”.
On the same count and under the same terms, the result for `Cc1cc(=O)n(-c2ccccc2)n1C` reads “inactive”.
Turning to `O=C(O)CCCCC(=O)O`, the Potency result in assay [1] and in assay [2] was “inactive” in each case.
Consider `CC(CCc1ccccc1)NCC(O)c1ccc(O)c(C(N)=O)c1` (stereo not drawn), for which the outcome in assay [3], in assay [4], in assay [5], in assay [6] and in assay [7] was inactive.
With `CCCn1c(=O)[nH]c(=O)c2[nH]cnc21`, the outcome in assay [3] was “inactive; inhibitor; fitted 0.151 uM”. In addition, in assay [7], the outcome was inactive.
Regarding `CN(C)C(=S)SC(=S)N(C)C`, the Potency result in assay [1] was “inactive”.
For `CC(C)COC(=O)OCN1C(=O)CN(CCN2CC(=O)N(COC(=O)OCC(C)C)C(=O)C2)CC1=O`, the compound was called inactive in assay [4], in assay [5], in assay [6] and in assay [7].
On to `CC(C)(C)CC(C)(C)c1ccc(OCCOCC[N+](C)(C)Cc2ccccc2)cc1`, for which the Potency entry in assay [2] was “inactive”.
`N[C@H](CO)C(=O)O`: the result in assay [3], in assay [4], in assay [5], in assay [6] and in assay [7] was inactive.
For the compound `CC(O)(P(=O)(O)O)P(=O)(O)O`, the Potency result in assay [1] was “inactive”.
